HIF act = HIF pathway transcriptional activators, primary screen, cell-based, U2OS HRE-luciferase, luminescence | AID 1910, 2009 | U2OS HRE-luciferase reporter; normalized: DMSO 0%, desferrioxamine 100% | 0.32% of 300,000 active | activation, % at 7.5 µM (by protocol);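 active = mean activation of at least 10% of the iron chelator positive control signal, with at least half of replicates also reaching 10%; inconclusive = mean and replicate majority disagree about reaching 10%; inactive = mean and most replicates under 10%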
CR mimetic SO = reduction of superoxide in aged yeast, primary screen, HTS; S. cerevisiae aged cells, superoxide DHE fluorescence; active compounds read low; superoxide response (% of plate mean), % at 10 µM; 0.18% of 330,000 active; AID 2690, 2010;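 active = superoxide response under a set limit, about three screen SD below normal, cut at about 65% in these data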;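 also: yeast aged for seven days with compound at 30 °C before DHE staining; 100% = average MFI of all compound-treated wells on the plate with controls excluded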
HDAC3 inhib = HDAC3 deacetylase inhibitors, primary screen, biochemical, fluorescence, cell-free homogeneous; recombinant HDAC3, fluorogenic peptide/trypsin coupled; AID 2718, 2010; 0.15% of 320,000 active; Histone deacetylase 3 (Homo sapiens), O15379; inhibition, % at 8.3 µM; in the data active = inhibition above about 26%, passing the limit was not always enough; inconclusive = no clear call, values can overlap the other calls
LANA-H2B inh = blockers of LANA interaction with H2A/H2B – biochemical, FP readout, HTS, primary screen | Protein LANA1 (Human herpesvirus 8 type P (isolate GK18)), Q9QR71 | cell-free LANA-H2A/H2B peptide, fluorescence polarization | inhibition, % (concentration not given with the values) | 0.6% of 320,000 active; in the data active = inhibition mostly above about 10%, no sharp cut-off; inactive = mostly below about 6.7%
Target sequence (Q9QR71 whole entry, looked up): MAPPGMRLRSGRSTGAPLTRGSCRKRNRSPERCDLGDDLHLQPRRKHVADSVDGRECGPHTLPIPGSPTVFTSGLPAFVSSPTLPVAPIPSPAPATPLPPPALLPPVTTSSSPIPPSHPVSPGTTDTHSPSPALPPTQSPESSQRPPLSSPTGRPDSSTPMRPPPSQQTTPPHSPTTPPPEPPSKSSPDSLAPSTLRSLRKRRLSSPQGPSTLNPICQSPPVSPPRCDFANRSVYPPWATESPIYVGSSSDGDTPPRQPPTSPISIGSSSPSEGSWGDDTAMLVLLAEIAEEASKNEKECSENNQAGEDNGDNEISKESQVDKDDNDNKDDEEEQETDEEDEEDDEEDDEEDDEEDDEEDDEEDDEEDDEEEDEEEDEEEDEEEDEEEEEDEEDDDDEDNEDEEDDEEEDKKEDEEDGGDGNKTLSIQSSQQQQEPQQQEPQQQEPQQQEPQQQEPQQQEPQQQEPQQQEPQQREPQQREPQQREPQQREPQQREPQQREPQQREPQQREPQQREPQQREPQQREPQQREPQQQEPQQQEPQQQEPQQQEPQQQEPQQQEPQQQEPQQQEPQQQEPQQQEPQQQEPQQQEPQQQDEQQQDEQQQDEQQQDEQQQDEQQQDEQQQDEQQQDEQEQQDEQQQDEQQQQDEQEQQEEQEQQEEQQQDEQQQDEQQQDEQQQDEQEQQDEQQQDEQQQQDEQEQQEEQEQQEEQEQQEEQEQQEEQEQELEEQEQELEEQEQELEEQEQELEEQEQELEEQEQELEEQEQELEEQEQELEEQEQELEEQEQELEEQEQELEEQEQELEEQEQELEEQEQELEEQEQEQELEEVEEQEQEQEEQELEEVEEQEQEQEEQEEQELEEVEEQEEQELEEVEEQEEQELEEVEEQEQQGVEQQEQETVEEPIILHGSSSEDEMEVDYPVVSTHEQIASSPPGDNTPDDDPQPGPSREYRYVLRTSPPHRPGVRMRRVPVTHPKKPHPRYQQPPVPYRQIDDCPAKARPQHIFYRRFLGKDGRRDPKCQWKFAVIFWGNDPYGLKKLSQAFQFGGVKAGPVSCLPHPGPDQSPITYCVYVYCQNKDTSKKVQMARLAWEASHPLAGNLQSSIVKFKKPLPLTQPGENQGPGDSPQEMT
Superoxide pick = superoxide lowering in aged yeast cells, confirmation, cherry picked compounds; shares compounds with CR mimetic SO; S. cerevisiae aging, superoxide DHE fluorescence; active compounds read low; superoxide response (% of plate), % at 10 µM; 1% of 850 active; AID 434994, 2010;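 active = superoxide signal below 65% of the plate average of sample wells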;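 also: cells aged with compound for 7 days at 30 degrees C before staining; 100% equals mean DHE fluorescence of all compound wells on the plate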
DHE counter = DHE quenching or ROS scavenging interference in aged yeast, artefact control for yeast caloric restriction mimetic project, S. cerevisiae BY4741, flow cytometry; DHE fluorescence; active compounds read low; shares compounds with CR mimetic SO; 850 tested, under 10 active; fluorescence response, % at 10 µM; AID 435000, 2010;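 active = fluorescence response below 15%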;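 also: percent of the mean fluorescence averaged over all compound wells on the plate; lower means stronger quenching of DHE signal or ROS scavenging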
An asterisk follows results filed as active; ? = inconclusive; / = no result given. Hits are enriched below; roughly 1.2% of the tested compounds scored in any of these assays.

SMILES	HIF act	CR mimetic SO	HDAC3 inhib	LANA-H2B inh	Superoxide pick	DHE counter
O=C(CN1CCN(c2ccccn2)CC1)Nc1ccc(OCc2ccccc2)cc1	0.4	106.6	-9.4	-1.3	/	/
CCOC(=O)N1CCN(C(=O)c2ccc(OC(C)=O)cc2)CC1	-0.2	95.0	-2.2	2.3	/	/
CC(=O)NCCc1nc2cc(NS(=O)(=O)c3ccccc3)ccc2n1C	1.2	97.8	0.2	4.1	/	/
[N-]=[N+]=NC[C@H](Cc1ccccc1)N1CC[C@@H](NC(=O)OCc2ccccc2)CCC1=O	-0.1	91.9	2.2	1.7	/	/
O=C(CN1CCN(c2ccccn2)CC1)Nc1ccc(F)cc1	0.0	97.5	0.2	4.2	96.1	90.6
Cc1cccc(NC(=O)c2cc(C)nc3ccccc23)c1	-6.3	55.6*	3.3	-0.2	96.9	92.7
CCOc1ccc2nc(SCC(=O)c3ccc(O)cc3O)sc2c1	-27.2	50.1*	-2.3	-4.9	101.3	94.1
CC1CCN(c2ccc3c(c2)S(=O)(=O)c2cccc(C(=O)NCc4cccc(F)c4)c2C3=O)CC1	/	96.5	5.2	1.1	/	/
CSc1ncc(Cl)c(C(=O)Nc2ccccc2Cl)n1	/	97.9	/	/	101.2	89.4
COc1ccc(OCC(=O)NNC(=O)C(=O)Nc2ccccc2)cc1	/	100.0	1.5	-2.9	/	/
COc1ccc(Br)cc1/C=N/NC(=O)c1cc(Br)ccc1O	-0.1	96.6	10.3	-0.5	/	/
CCN(C(=O)COC(=O)CNS(=O)(=O)c1ccccc1)c1ccccc1	-0.1	98.8	-7.9	-0.5	/	/
CCCCOc1ccc(-c2cc(C(=O)NNC(=S)NCC)c3ccccc3n2)cc1	0.6	61.7*	-2.2	-6.4	123.3	106.5
Cc1nc2ccccc2c(=O)n1/N=C/c1cc(Br)ccc1O	-12.3	64.0*	3.0	4.8	106.0	103.6
Cc1noc(C)c1C(=O)N(CC(C)C)c1nc2ccccc2s1	-0.5	60.8*	-6.4	-5.1	90.0	91.3
CC1CC(C)CN(S(=O)(=O)c2ccc(C(=O)Nc3nnc(C4CC4)o3)cc2)C1 (stereo unspecified)	0.1	83.4	-3.3	-8.4	92.2	95.6
CC(=O)Nc1ccc(S(=O)(=O)Nc2ccc(Nc3ccccc3)cc2)cc1	-0.9	98.1	8.8	-0.3	/	/
CCC(CO)Oc1cc(NCc2ccc(O)cc2)c2ncn(C(C)C)c2c1 (stereo unspecified)	/	64.9*	-2.3	0.5	82.6	91.2
Cc1ccccc1NC(=O)CSc1nnnn1C	-0.1	59.9*	-2.7	1.3	101.3	94.1
COC(=O)[C@@H](CC(C)C)NS(=O)(=O)N(Cc1ccccc1)[C@@H](CC(C)C)C(=O)OC	/	108.3	19.7	0.0	/	/
CC1(C)C(=O)CC[C@@]2(C)[C@H]1CC[C@@]1(C)CC3=C(CC[C@@H]12)[C@@]1(C)CCC(=O)C(C)(C)[C@@H]1CC3	/	63.9*	2.3	0.4	95.0	99.9
Cc1c(C(=O)O)oc2ccc(S(=O)(=O)NC3CCCCCCC3)cc12	0.2	63.1*	-8.1	1.4	110.1	131.1
Cc1ccccc1NC(=O)CSc1ccc(-c2ccc(-n3cccn3)cc2)nn1	0.0	118.5	-1.1	2.1	99.4	96.0
COc1ccc(C)cc1S(=O)(=O)NC(C)c1cnn(-c2ccccn2)c1C (stereo unspecified)	-0.2	107.6	0.7	-1.0	/	/
Cc1cc2nnc(SCC(=O)Nc3ccc(Cl)cc3)n2c(N)n1	0.0	90.9	2.3	5.3	/	/
SMILES	HIF act	CR mimetic SO	HDAC3 inhib	LANA-H2B inh	Superoxide pick	DHE counter
CCCCN1C(=O)c2ccc(C(=O)OCC(=O)N3CCN(c4ccccc4)CC3)cc2C1=O	/	95.1	-5.2	2.7	/	/
COc1cc(Nc2ncnc(N)n2)cc(OC)c1	0.1	59.4*	-2.8	2.6	104.8	109.8
Clc1cccc(-c2ccc(C=Nc3ccc(N4CCOCC4)cc3)o2)c1	-0.4	52.9*	-5.6	-4.7	93.3	96.2
COc1ccc2c(c1OC)C(=O)N1N=C(c3ccc(O)cc3)CC21 (stereo unspecified)	-0.3	138.5	2.2	4.7	/	/
O=C(CC1CCCCC1)NCCS(=O)(=O)N1CCN(c2ccccc2)CC1	-0.3	64.0*	1.9	-5.5	96.0	107.2
CCc1ccc(C(=O)NNC(=O)CCC2CCCCC2)cc1	-0.9	99.1	4.8	-0.4	/	/
CCCN(CCC)CC(O)Cn1c2ccccc2c2ccccc21 (stereo unspecified)	0.1	80.3	-2.9	1.3	96.7	93.5
CCCCn1cnc2c(c1=O)c1nc3ccccc3nc1n2Cc1ccc2c(c1)OCO2	-0.6	107.5	1.5	-6.9	/	/
CC(C(=O)Nc1ccccc1)N1CCN(c2ccccn2)CC1 (stereo unspecified)	0.8	103.1	3.5	3.6	96.8	97.7
COCc1nnc(NC(=O)c2ccc(S(=O)(=O)N3CCCC3)cc2)o1	-0.6	81.9	1.7	-4.5	116.2	124.6
COc1cccc(NS(=O)(=O)c2c(C)cc(C)cc2C)c1	-0.4	97.6	7.3	18.7*	95.0	92.3
CCc1cccc(C)c1NC(=O)c1ccoc1C	-0.3	64.5*	-3.0	-0.2	107.7	104.2
CN(C)S(=O)(=O)c1ccc(Cl)c(NC(=O)CN2CCc3ccccc3C2)c1	-0.1	95.9	-1.1	4.0	/	/
CC(C)c1ccc(NC(=O)CSc2nnc(-c3ccccn3)n2C)cc1	-0.2	95.3	-5.4	3.9	/	/
O=C(O)C1CCCN1S(=O)(=O)c1ccc(F)cc1 (stereo unspecified)	-1.5	104.3	0.2	14.0	96.3	90.5
COc1ccc(C(CNc2ccc(S(=O)(=O)N3CCCC3)cc2[N+](=O)[O-])N2CCCC2)cc1 (stereo unspecified)	-0.3	96.8	5.1	-1.8	/	/
COc1ccccc1C(=O)NCC(=O)N1CC=C(c2ccccc2)CC1	/	97.8	-1.2	0.8	/	/
Cc1cc([N+](=O)[O-])ccc1NC(=O)C(C)N1CCN(c2ccccn2)CC1 (stereo unspecified)	-1.5	115.8	1.6	0.0	84.3	96.0
Brc1cccc(OCCCNC2CCCC2)c1	1.0	105.2	2.0	5.1	/	/
O=C(N/N=C/c1ccc(F)cc1)c1cc(-c2ccc3c(c2)OCO3)n[nH]1	?	64.0*	2.9	7.8	105.4	94.5
COc1ccc(/C=C2\C(=O)ON=C2c2ccccc2)cc1	3.1	73.6	5.2	8.9	/	/
CCCCCCCCSc1nnc(-c2ccc(OC)cc2)o1	-2.3	87.4	/	/	103.4	93.0
COc1ccc(-n2nc3c(c2NC(=O)C(C)Oc2ccccc2)CS(=O)(=O)C3)cc1 (stereo unspecified)	0.3	53.7*	-5.7	1.5	116.6	113.7
CCn1c2ccccc2c2cc(/C(C)=N/O)ccc21	0.2	100.6	-1.2	0.7	103.8	121.6
